Screening results from PubChem.
Pf Dd2 growth – blocks in vitro growth of P. falciparum Dd2. 120,000 tested, 4.3% active. Potency, µM (series often up to 28.9 µM), actives largely listed as inhibitors. P. falciparum Dd2 growth, SYBR Green, 72 h; active = well fitted inhibition curve with a large enough effect; note: nearly all actives have a fitted effect of over 65% in size
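Infected erythrocytes (Dd2, 0.3% parasitemia, 2.5% hematocrit final) are added to compound in RPMI-1640/Albumax II medium, grown 72 h at 37C in low oxygen, then lysed with saponin/Triton-X containing SYBR Green and read by fluorescence.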
A number is an active result; i = inactive; [ ] = remark or other dose. Only a selection was taken, and hits are over-represented in it overall.

SMILES	Pf Dd2 growth
Cc1ccccc1-c1nc(N2CCOCC2)cc2c1CN(Cc1ccccc1)C2=O	i
COCCNC(=O)c1ccc2c(c1)N(C)C(CC(=O)N1CCC(C)CC1)CO2 (configuration not stated)	i
COCc1ccc2c(c1)c(OC(C)(C)C(=O)N(C)C)nn2Cc1ccccc1	i
NC(=O)c1cccnc1N1CCC2(CC1)CC(C(=O)O)N(C(=O)C1CC1)C2 (configuration not stated)	i
CCCN(CCC)C(=O)CN1C(=O)NC2(CCC(C)CC2)C1=O (configuration not stated)	i
O=C(Cn1cc(SCc2ccccc2F)c2ccccc21)N1CCCC1	i
O=C(NC1C[C@H]2CC[C@@H](C1)N2S(=O)(=O)c1cccs1)c1ccncc1 (some centres not stated)	i
CN(C)c1ccc(CNC(=O)CCCN2C(=O)CCn3nc(-c4cccn4C)cc32)cc1	i
O=[S+]([O-])(NCC1CN(Cc2ccncc2Cl)CC12CN(c1ccccc1)C2)c1ccccc1 (configuration not stated)	i
OC1(c2csc(CN3CCOCC3)n2)CCN(C2CCCC2)CC1	i
Cc1ccc(-c2noc([C@@H]3CCCN3C(=O)c3ccc4c(c3)OCO4)n2)cc1	i
NC(=O)c1ccc(-c2nc3c([nH]2)CN(c2ncnc4ccsc24)CC3)cc1	10µM
CC(C)c1nncn1C1CCN(S(=O)(=O)c2ccccc2F)CC1	i
CN(Cc1ccccc1)C(=O)c1ccc(CSc2nc3cccnc3n2Cc2ccccc2F)cc1	i
CCN(CC)C(=O)CC[C@H]1CNC(=O)[C@@H]2[C@@H](CCN2Cc2ccc(F)cc2)N1C	i
CCOC(=O)c1ccc(CNC(=O)N2CCC3(CC2)CC(OCC)CCO3)cc1 (configuration not stated)	i
COc1ccc(CN2CC(Oc3ccc(F)cc3F)C2)cc1	i
COc1ccc(S(=O)(=O)N2CCN(C(=O)c3cc(-c4ccc(Br)cc4)n[nH]3)CC2)cc1OC	i
O=[S+]([O-])(c1ccncc1)c1nnn2c1nc(NC1CCCC1)c1ccccc12	i
Cc1ccc(CN2C(=O)NC3(CCCN(C(=O)c4cccc(C)c4)C3)C2=O)cc1 (configuration not stated)	i
CC1=C(C(=O)OCC2CCCCC2)C(c2cccc(Cl)c2Cl)CC(=O)N1 (configuration not stated)	i
COC1CN(c2ccc(C)cc2)C12CCN(C(=O)C1CCCC1)CC2 (configuration not stated)	i
C[C@]1(O)CCN(C(=O)CCc2c[nH]c3ccccc23)C[C@@H]1O	i
O=C(Nc1ccc([C@@H](O)[C@H]2COCC(=O)N2Cc2ccccc2F)cc1)c1ccc(F)cc1	i
Cc1cccn2c(Nc3ccccc3)c(-c3ccc(N4CCOCC4)cc3)nc12	i
SMILES	Pf Dd2 growth
COCCNC(=O)CN1C(=O)NC(c2ccccc2OC)C2=C1COC2=O (configuration not stated)	i
CCOc1ccc(Cl)cc1CN(C)C(=O)C1CC(=O)N(CC)C1 (configuration not stated)	i
CNC(=O)C1(N2CCC[C@H]2C(=O)NCc2ccccc2)COC1	i
CCc1ccccc1NC(=O)Cn1c(-c2ccc(F)cc2)nc(C)c(CCO)c1=O	i
N[C@@H](Cc1cnc[nH]1)C(=O)N1CCC2(CC1)CC(=O)N(Cc1ccccc1)C2	i
Cc1cccc(C)c1OCCn1c(C2CC(=O)N(Cc3ccc(F)cc3)C2)nc2ccccc21 (configuration not stated)	2.5µM
COCC1CN(C(=O)c2ccc(C)s2)CC12CCOCC2 (configuration not stated)	i
COc1ccc(NC(=O)CN2C(=O)NC3(CCC(C(C)(C)C)CC3)C2=O)cc1 (configuration not stated)	i
Cc1cnc(CC2CCN(C(=O)NC(C)(C)C)CC2)n1Cc1ccc(F)cc1	i
COc1cccc(CCC2CCCN(C3CCN(Cc4cccnc4)CC3)C2)c1 (configuration not stated)	8.91µM
O=C(NC1CCCCC1)c1ccc(CSc2nc3cccnc3n2Cc2cccc(F)c2)cc1	11.2µM
CCCOc1ccc(-c2nn(-c3ccccc3)cc2C2NC(=O)NC(C)=C2C(=O)OC)cc1C (configuration not stated)	10µM
COc1ccc(-c2cn3c(n2)sc2cc(C(=O)NCc4cccc(F)c4)ccc23)cc1	i
Cc1ccccc1Nc1nnc(-c2ccc(C)c(S(=O)(=O)NCC3CCCO3)c2)c2ccccc12 (configuration not stated)	5.62µM
COc1ccc(-c2cc(-c3cccs3)nc3c(C)noc23)cc1OC	i
O=C(Cc1c[nH]c2ccccc12)NCc1cccnc1N1CCOCC1	i
CN(C)c1ccc(CN[C@H]2C[C@H]3C(=O)NC[C@@H](CCC(=O)N4CCC(O)CC4)N3C2)cc1	i
COc1ccc(CNC(=O)CC[C@]23CC[C@](C)(O)C[C@H]2C(C)(C)C[C@@H]3NCc2ccccn2)cc1	7.9µM
O=C(CCC1CCCCC1)N1CC2CC(C1)[C@H]1CCCC(=O)N1C2 (some centres not stated)	i
O=C(Nc1ccc(Cl)cc1)C1=NO[C@@H]2CN(c3ccccc3)C[C@H]12	i
COc1ccc(NC(=O)Cn2c(=O)n(Cc3ccc(C(=O)NCc4ccccc4Cl)cc3)c(=O)c3ccccc32)cc1OC	i
Cc1ccccc1Oc1ncccc1CNCc1cccc(O)c1	13µM
N#Cc1ccccc1OCC1CN(Cc2cccc(C(F)(F)F)c2)C(=O)c2c(ccnc2-c2ccc(OCC(=O)O)cc2)O1 (configuration not stated)	i
COc1ccc(N2CC(c3noc(-c4ccc5c(c4)OCO5)n3)CC2=O)cc1 (configuration not stated)	i
CCn1cc(-c2ccc(C)cc2)cc1C(=O)O	i
SMILES	Pf Dd2 growth
COc1ccccc1N1CCN(C(=O)c2cnn(-c3cccc(Cl)c3)c2C2CCN(C(=O)OC(C)(C)C)CC2)CC1	7.9µM
COC(=O)Cc1c(C)c2ccc3c(c2oc1=O)CN(Cc1ccccc1Cl)CO3	7.1µM
FC(F)(F)c1ccc(N2C3CCC2CN(Cc2ccc(-c4ccsc4)cc2)C3)cc1	i
Cc1nc(NC(=O)Cn2nc3c(cc2=O)CCCC3)sc1C	i
Cn1c([C@H]2CCN(S(=O)(=O)c3ccc(F)cc3)C2)nc2ccccc21	i
COc1cccc(NC(=O)c2cc3c(N4CCCC4)nc(C)cn3n2)c1	i
CCc1ccc(NC(=O)N(Cc2ccc(C)cc2)Cc2cccn2-c2nnc(N3CCCC3=O)s2)cc1	12.6µM
O=C(CN1CCOCC1)N1CCNc2cnc(Nc3ccc(-n4ccnc4)cc3)nc2C1	i
CCOc1ccc(NC(=O)N2CCC(Oc3ncccc3C(=O)N3CCCCC3)C2)cc1 (configuration not stated)	i
Cc1ccc(Nc2ncc(C(=O)N3CCN(c4cccc(Cl)c4)CC3)c3ccccc23)cc1Cl	i
CC(C)(C)CNc1ccc(C(=O)N2CCC(CN3CCCC3=O)CC2)cn1	i
Cc1nc(NCCCc2csc(N)n2)cc(C2CC(O)C2)n1 (configuration not stated)	i
Cc1cccc(OC[C@H]2C[C@@H](NCc3c(C)noc3C)[C@H](O)[C@@H]2O)n1	i
Cc1cccc(NC(=O)CSc2nc(-c3cccc(C)c3)nc3c2Cc2c(CO)cnc(C)c2O3)c1	8.9µM
COc1ccc(-c2ccc3ncc(Nc4ccc(C(N)=O)cc4)n3n2)cn1	i
